The values that follow come from ChEMBL document CHEMBL4513146, “CO-ADD screening of Karazin Kharkiv National University (Ukraine) compounds”.

Molecules are shown by their SMILES. Potency and affinity values are given separately.

For this assay, the system named is Escherichia coli. Particulars: Concentration 32 ug.mL-1;; ASSAY_TEST Inhibition of Bacterial Growth; detection method Absorption (OD600); MEDIA CAMHB; plate type 384well; NBS; CORNING #3640; time 18 hr.
With `CCOC(=O)c1ccc(NC(=O)Cn2nc3ccc(Sc4cccc(F)c4)nn3c2=O)cc1`, the Inhibition (commonly the relative decrease from the control value, in per cent) was -1.47%.

Consider `O=C(Cn1nc2c3cc(-c4ccc(Cl)cc4)nn3ccn2c1=O)Nc1ccc(F)cc1`, for which the Inhibition amounted to 4.85%.

With `CCOC(=O)c1ccc(NC(=O)Cn2nc3ccc(SCc4ccc(Cl)cc4)nn3c2=O)cc1`, the Inhibition is reported as -11.17%.

`CC(=O)c1cccc(NC(=O)Cn2nc3c(N4CCN(c5ccccc5C)CC4)nccn3c2=O)c1`: the Inhibition worked out at 2.22%.

As to `O=C(Cn1nc2c(SC3CCCCC3)nccn2c1=O)Nc1ccc(F)c(Cl)c1`, the Inhibition is on record as -12.19%.

As to `Cc1ccc(NC(=O)CSc2nnc3ccc(C(=O)Nc4cccc(F)c4)cn23)c(C)c1`, the Inhibition is reported as -1.6%.

In the case of `CCOc1ccc(-n2ccn3c(SCC(=O)Nc4cc(OC)cc(OC)c4)nnc3c2=O)cc1`, the Inhibition is -3.15%.

Consider `CCc1cccc(NC(=O)CSc2nnc3c(=O)n(-c4ccccc4)ccn23)c1`, for which the Inhibition was -11.7%.

In the case of `O=c1n(Cc2nc(-c3ccc(OC(F)(F)F)cc3)no2)nc2ccc(-c3ccccc3)nn12`, the Inhibition is reported as -5.47%.

As to `COc1cccc(-n2ccn3c(SCC#N)nnc3c2=O)c1`, the Inhibition was determined as 0.96%.

On to `Cn1c(=O)c2sccc2n2c(=O)n(Cc3cccc(Br)c3)nc12`, for which the Inhibition stood at 0.53%.

With `Cc1ccc(Cn2nc3c(=O)n(-c4cccc(Cl)c4C)ccn3c2=O)cc1`, the Inhibition is -3.14%.

For the compound `COc1cc(NC(=O)Cn2nc3ccc(-c4ccc(C)c(C)c4)nn3c2=O)cc(OC)c1`, the Inhibition is -5.07%.

As to `O=C(Cn1nc2c(N3CCOCC3)nccn2c1=O)N1CCN(c2ccccc2F)CC1`, the Inhibition is listed as 2.59%.

In the case of `CCOc1ccc(NC(=O)Cn2nc3ccc(SCc4ccc(Cl)cc4)nn3c2=O)cc1`, the Inhibition was -5.7%.

In the case of `COc1ccccc1-n1ccn2c(SCc3cccc(F)c3)nnc2c1=O`, the Inhibition is -7.27%.

Consider `Cc1nnc2ccc(S(=O)(=O)N(Cc3cc(F)cc(F)c3)c3ccc(F)cc3)cn12`, for which the Inhibition was -3.09%.

Regarding `COc1ccc(CCNC(=O)Cn2nc3c(N4CCOCC4)nccn3c2=O)cc1OC`, the Inhibition is reported as 0.1%.

For the compound `O=c1c2nnc(SCc3cccc(C(F)(F)F)c3)n2ccn1-c1ccc(Br)cc1`, the Inhibition is on record as -4.81%.

On to `CCC(C)NC(=O)Cn1nc2n(CC(C)C)c(=O)c3ccc(C(=O)NC4CCCCC4)cc3n2c1=O` (centres undefined), for which the Inhibition is on record as -3.14%.

`O=c1n(Cc2c(F)cccc2Cl)nc2ccc(-c3ccccc3)nn12`: the Inhibition was determined as 0.7%.

As to `Cc1ccc(-c2cc3c4nn(CC(=O)Nc5ccc6c(c5)OCO6)c(=O)n4ccn3n2)cc1`, the Inhibition is given as -1.53%.

On to `COc1ccc(C(=O)CSc2nnc3c(=O)n(-c4ccc(F)cc4)ccn23)cc1`, for which the Inhibition is -0.44%.

Regarding `Cc1ccc(-c2cc3c4nn(CC(=O)Nc5cccc(C)c5C)c(=O)n4ccn3n2)cc1C`, the Inhibition is given as -0.36%.

For the compound `Cc1cc(C)cc(NC(=O)Cn2nc3n(C)c(=O)c4c(c(-c5ccccc5)cn4C)n3c2=O)c1`, the Inhibition was 1.88%.

For `COc1ccc(NC(=O)Cn2nc3c(N4CCOCC4)nccn3c2=O)cc1Cl`, the Inhibition is listed as -1.05%.

In the case of `COCCCNC(=O)CSc1nnc2c(=O)n(Cc3ccccc3)ccn12`, the Inhibition is recorded as -1.7%.

In the case of `O=c1c2sccc2n2c(=O)n(Cc3cccc(Cl)c3)nc2n1CCc1ccccc1`, the Inhibition amounted to 1.01%.

Consider `CCC(Sc1nnc2c(=O)n(-c3cccc(OC)c3)ccn12)C(=O)Nc1cc(OC)ccc1OC` (centres undefined), for which the Inhibition was -13.69%.

Regarding `Cc1nnc2ccc(S(=O)(=O)N(Cc3cccc(F)c3)c3cccc(Cl)c3)cn12`, the Inhibition is recorded as -14.72%.

With `CCc1ccc(NC(=O)CSc2nnc3c(=O)n(-c4ccccc4)ccn23)cc1`, the Inhibition is reported as -2.07%.

Consider `CSc1cccc(NC(=O)Cn2nc3c(Sc4cccc(F)c4)nccn3c2=O)c1`, for which the Inhibition is listed as -0.46%.

For `Cc1c(Cl)cccc1-n1ccn2c(=O)n(Cc3ccccc3Cl)nc2c1=O`, the Inhibition was -11.83%.

As for `Cc1ccc(NC(=O)Cn2nc3c4cc(-c5ccc(C)c(C)c5)nn4ccn3c2=O)c(C)c1`, the Inhibition is -22.36%.

For the compound `CCc1ccccc1NC(=O)Cn1nc2n(CCC(C)C)c(=O)c3sccc3n2c1=O`, the Inhibition was -9.52%.

As to `COc1ccc(NC(=O)Cn2nc3c4cc(-c5ccc(C)cc5)nn4ccn3c2=O)c(OC)c1`, the Inhibition is -1.29%.

Consider `CCc1nnc2c(SCC(=O)Nc3cc(Cl)ccc3C)nc3ccccc3n12`, for which the Inhibition was -0.41%.

For `Cc1cc2nn(CC(=O)Nc3cccc(C)c3C)c(=O)n2c(Nc2ccc(F)c(C)c2)n1`, the Inhibition is given as -7.8%.

As for `CCCCOc1ccc(-c2cc3c4nnc(SCC(=O)Nc5ccc(C)c(C)c5)n4ccn3n2)cc1`, the Inhibition was -4.59%.
